The structures appear in SMILES notation.

The experiment relates to P. falciparum NF54-pfs16-GFP late (IV-V) stage gametocytes. In words: relative % inhibition of viable gametocyte number; higher = more gametocytocidal. The note with it: 5 µM; stage: late (IV-V) gametocyte; incubation 72 h. The method in brief:
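In 384-well poly-D-lysine imaging plates, NF54 pfs16-GFP gametocytes (magnet-isolated, early I/IIa on day 2 or late on day 8; 10% parasitaemia, 0.1% haematocrit) received compound in duplicate at 5 or 0.5 µM. Plates stood 72 h at 37°C in 5% CO2 and 5% O2, then overnight with MitoTracker Red before confocal imaging, where elongated GFP objects with MitoTracker signal above cut-off counted as viable. Relative inhibition was calculated against vehicle and positive-control wells on the same plate.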
In the case of `Oc1ccccc1CN1CCN(C(c2ccccc2)c2ccccc2)CC1`, the relative % inhibition turned out to be 78.5%.
For the compound `COc1cc2c3cc1Oc1c(OC)c(OC)cc4c1C(Cc1ccc(O)c(c1)Oc1ccc(cc1)CC3N(C)CC2)N(C)CC4` (stereo not given), the relative % inhibition is 23.7%.
Then `COc1ccc(C(=O)C2CC2c2ccc(Cl)cc2)cc1` (stereo not given), with 48.3%; and `CC(C)CNC(=O)c1c(N)n(CCc2ccccc2F)c2nc3ccccc3nc12`, with 8.27%.
With `O=C(Nc1cccc(C(F)(F)F)c1)c1cc(Cl)ccc1O`, the relative % inhibition was determined as 30.1%.
Take `CCOc1ccc(C2N(C)c3ccccc3N2C)cc1`: the relative % inhibition is -12.5%.
Turning to `COc1ccc(-c2cc(=O)oc3c4c(ccc23)OCN(Cc2ccc(F)cc2)C4)cc1`, the relative % inhibition was 34.8%.
Then `OC(CNC1CCCC1)Cn1c2ccccc2c2ccccc21` (stereo not given), with 66%.
On to `O=C(NCC1Cc2cccc(-c3ccncc3)c2O1)c1csc2c1CCCC2` (stereo not given), for which the relative % inhibition is -0.912%.
As to `CCOc1cc2c(cc1OCC)C(c1cc(C)c(O)c(C)c1)NCC2` (stereo not given), the relative % inhibition was found to be 34.7%.

Source of the values: the supplement of paper PMC3842684.
